Source: PubChem BioAssay
“And” between values parts separate entries of the source, which are not always exact repeats. Equal values may be shown once. Inconclusive results are not listed. The source made the active and inactive calls.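 How the source made its calls, unless noted: active means GFP response, as percent of the DMSO control, above the screen-wide mean plus 3 SD, about 139; inconclusive means no response measured because the compound's own fluorescence interfered; inactive means the rest.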 Peptide text beside a SMILES is read from it.

assay: modulators of MEP2-GFP levels in yeast, primary screen, S. cerevisiae, multiplex flow cytometry (AID 1867);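 further: median GFP channel fluorescence of barcode-gated MEP2-GFP cells measured by flow cytometry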; details: S. cerevisiae MEP2-GFP strain, 3 h, at 10 µM, active compounds read high, 100% means same as DMSO wells

| SMILES | GFP response vs DMSO |
| --- | --- |
| CC(C)(C)OC(=O)N1CC(O)CC1C(=O)OCC(=O)c1ccc(Cl)cc1 (stereo not drawn) | 98.3% (inactive) |
| O=C(O)c1ccc(OCCn2ccnc2)cc1 | 95.6% (inactive) |
| CCOc1ccc2ccccc2c1CNc1nnnn1C | 103% (inactive) |
| COc1ccccc1N1C(=O)C2CC(C)=C(C)CC2C1=O (stereo not drawn) | 102% (inactive) |
| Cc1coc2c1c(C)cc1oc(=O)c(Cc3ccccc3)c(C)c12 | 98.7% (inactive) |
| COc1cc2c3c(c1)C(C)CC(C)(C)N3C(=O)C2=O (stereo not drawn) | 122% (inactive) |
| NS(=O)(=O)c1cc2c(cc1Cl)NCNS2(=O)=O | 102% (inactive) |
| O=C(O)C1Cc2ccccc2CN1S(=O)(=O)c1ccccc1 (stereo not drawn) | 104% (inactive) |
| COc1cccc(C2CC(=O)C3=C(C2)Nc2ccccc2N(C(=O)CCC(=O)O)C3c2ccc(F)cc2)c1 (stereo not drawn) | 149% (active) |
| CCC(C(=O)Nc1ccc2c(c1)OCCO2)c1ccccc1 (stereo not drawn) | 103% (inactive) |
| COc1ccc(C2C(C(=O)c3ccco3)=C(O)C(=O)N2CC2CCCO2)cc1 (stereo not drawn) | 105% (inactive) |
| C=CCNC(=O)c1ccc(-c2cccc([N+](=O)[O-])c2)o1 | 101% (inactive) |
| CC12CCC(C(=O)N(CCC#N)CCC#N)(CC1=O)C2(C)C (stereo not drawn) | 106% (inactive) |
| CC(=O)c1c(C)c(C)c2n1CCn1c(C)ccc1-2 | 107% (inactive) |
| COc1cc2cc(C)nc(Cc3cccc4ccccc34)c2cc1OC | 105% (inactive) |
| Cc1oc2cc(O)cc(O)c2c(=O)c1-c1ccc2c(c1)OCCCO2 | 103% (inactive) |
| O=CNC1CCCc2c1[nH]c1ccc(Cl)cc21 (stereo not drawn) | 96.2% (inactive) |
| COc1ccc2cc(C3(C)NC(=O)NC3=O)ccc2c1 (stereo not drawn) | 116% (inactive) |
| CC1(C)CC(=O)c2c(nc3ccccc3c2N)C1 | 90.9% (inactive) |
| Cc1ccccc1C(=O)Oc1ccc(Sc2ccc(O)cc2)cc1 | 99.3% (inactive) |

| SMILES | GFP response vs DMSO |
| --- | --- |
| O=C(NC1CC1)C1CCN(C2CCN(C(=O)Cc3ccc(F)cc3)CC2)CC1 | 136% (inactive) |
| CCc1cc(/C(Cc2ccccn2)=N\O)c(O)cc1O | 102% (inactive) |
| CC(=O)NC(CC(C)C)C(=O)NC(Cc1ccccc1)C(N)=O (stereo not drawn) (Ac-Leu-Phe-NH2; configuration not given here) | 107% (inactive) |
| CN(C)c1ccc(C(CN)c2c[nH]c3ccccc23)cc1 (stereo not drawn) | 109% (inactive) |
| CCn1cc(C(=O)O)c(=O)c2ccc(C)nc21 | 98.7% (inactive) |
| CN1[C@@H]2CC(OC(=O)[C@H](CO)c3ccccc3)C[C@H]1[C@@H]1O[C@@H]12 (stereo partly drawn) | 101% (inactive) and 115% (inactive) |
| CCOc1cc2c3c(c1)C(C)=CC(C)(C)N3C(=O)C2=O | 111% (inactive) |
| Cc1ccc(C)c(OCCCC(C)(C)C(=O)O)c1 | 97.2% (inactive) |
| CC1(C)C(=O)OC(C(=O)c2ccc(Cl)cc2)C(C)(C)C1=O (stereo not drawn) | 90.9% (inactive) |
| CC1(CC(=O)Nc2ccccc2)NC(=S)N(c2ccccc2)N1 (stereo not drawn) | 111% (inactive) |
| COc1cc2c(cc1OC)C(C)=NC1(CCCCC1)C2 | 98.6% (inactive) |
| Cc1occc(=O)c1O | 112% (inactive) |
| COC1CCN(Cc2cn(Cc3ccccc3)nc2-c2cc3ccccc3o2)CC1 | 93% (inactive) |
| COc1cccc2c(O)cc(=O)n(C)c12 | 111% (inactive) |
| CCN1C(=O)C(CC(=O)Nc2ccc(F)cc2)N(Cc2ccco2)C1=S (stereo not drawn) | 102% (inactive) |
| O=C(Cc1ccccc1[N+](=O)[O-])NCc1ccncc1 | 101% (inactive) |
| O=C1CC2(CCCC2)CC(=O)N1CCCCN1CCN(c2ncccn2)CC1 | 104% (inactive) |
| CCC(=O)c1ccc(OCc2ccc(C(=O)OC)cc2)cc1 | 104% (inactive) |
| COc1cccc(NC(=O)C2CC(=O)OC23CCOC(C)(C)C3)c1 (stereo not drawn) | 137% (inactive) |

assay: modulators of CIT2-GFP expression in yeast, primary screen, S. cerevisiae, GFP fusion, multiplex flow cytometry (AID 1870;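 active means percent response above a set limit, the screen-wide mean plus 3 SD, cut at about 130% in these data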;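 further: barcoded CIT2-GFP strain pooled with four other GFP strains with rapamycin as positive control; median GFP fluorescence per well over plate mean of DMSO wells so 100% = DMSO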); details: 3 h, at 10 µM, active compounds read high

| SMILES | percent response of DMSO control |
| --- | --- |
| CC(C)(C)OC(=O)N1CC(O)CC1C(=O)OCC(=O)c1ccc(Cl)cc1 (stereo not drawn) | 113% (inactive) |
| O=C(O)c1ccc(OCCn2ccnc2)cc1 | 106% (inactive) |
| CCOc1ccc2ccccc2c1CNc1nnnn1C | 107% (inactive) |
| COc1ccccc1N1C(=O)C2CC(C)=C(C)CC2C1=O (stereo not drawn) | 99.3% (inactive) |
| Cc1coc2c1c(C)cc1oc(=O)c(Cc3ccccc3)c(C)c12 | 102% (inactive) |
| COc1cc2c3c(c1)C(C)CC(C)(C)N3C(=O)C2=O (stereo not drawn) | 110% (inactive) |
| NS(=O)(=O)c1cc2c(cc1Cl)NCNS2(=O)=O | 95.7% (inactive) |
| O=C(O)C1Cc2ccccc2CN1S(=O)(=O)c1ccccc1 (stereo not drawn) | 92.9% (inactive) |
| COc1cccc(C2CC(=O)C3=C(C2)Nc2ccccc2N(C(=O)CCC(=O)O)C3c2ccc(F)cc2)c1 (stereo not drawn) | 102% (inactive) |
| CCC(C(=O)Nc1ccc2c(c1)OCCO2)c1ccccc1 (stereo not drawn) | 101% (inactive) |
| COc1ccc(C2C(C(=O)c3ccco3)=C(O)C(=O)N2CC2CCCO2)cc1 (stereo not drawn) | 104% (inactive) |
| C=CCNC(=O)c1ccc(-c2cccc([N+](=O)[O-])c2)o1 | 91.7% (inactive) |
| CC12CCC(C(=O)N(CCC#N)CCC#N)(CC1=O)C2(C)C (stereo not drawn) | 95.8% (inactive) |
| CC(=O)c1c(C)c(C)c2n1CCn1c(C)ccc1-2 | 93.1% (inactive) |
| COc1cc2cc(C)nc(Cc3cccc4ccccc34)c2cc1OC | 98.2% (inactive) |
| Cc1oc2cc(O)cc(O)c2c(=O)c1-c1ccc2c(c1)OCCCO2 | 88.2% (inactive) |
| O=CNC1CCCc2c1[nH]c1ccc(Cl)cc21 (stereo not drawn) | 100% (inactive) |
| COc1ccc2cc(C3(C)NC(=O)NC3=O)ccc2c1 (stereo not drawn) | 87.2% (inactive) |
| CC1(C)CC(=O)c2c(nc3ccccc3c2N)C1 | 111% (inactive) |
| Cc1ccccc1C(=O)Oc1ccc(Sc2ccc(O)cc2)cc1 | 100% (inactive) |

| SMILES | percent response of DMSO control |
| --- | --- |
| O=C(NC1CC1)C1CCN(C2CCN(C(=O)Cc3ccc(F)cc3)CC2)CC1 | 111% (inactive) |
| CCc1cc(/C(Cc2ccccn2)=N\O)c(O)cc1O | 107% (inactive) |
| CC(=O)NC(CC(C)C)C(=O)NC(Cc1ccccc1)C(N)=O (stereo not drawn) (Ac-Leu-Phe-NH2; configuration not given here) | 98.6% (inactive) |
| CN(C)c1ccc(C(CN)c2c[nH]c3ccccc23)cc1 (stereo not drawn) | 104% (inactive) |
| CCn1cc(C(=O)O)c(=O)c2ccc(C)nc21 | 92.4% (inactive) |
| CN1[C@@H]2CC(OC(=O)[C@H](CO)c3ccccc3)C[C@H]1[C@@H]1O[C@@H]12 (stereo partly drawn) | 109% (inactive) and 93.9% (inactive) |
| CCOc1cc2c3c(c1)C(C)=CC(C)(C)N3C(=O)C2=O | 103% (inactive) |
| Cc1ccc(C)c(OCCCC(C)(C)C(=O)O)c1 | 95.4% (inactive) |
| CC1(C)C(=O)OC(C(=O)c2ccc(Cl)cc2)C(C)(C)C1=O (stereo not drawn) | 107% (inactive) |
| CC1(CC(=O)Nc2ccccc2)NC(=S)N(c2ccccc2)N1 (stereo not drawn) | 90.1% (inactive) |
| COc1cc2c(cc1OC)C(C)=NC1(CCCCC1)C2 | 95.1% (inactive) |
| Cc1occc(=O)c1O | 110% (inactive) |
| COC1CCN(Cc2cn(Cc3ccccc3)nc2-c2cc3ccccc3o2)CC1 | 102% (inactive) |
| COc1cccc2c(O)cc(=O)n(C)c12 | 96.7% (inactive) |
| CCN1C(=O)C(CC(=O)Nc2ccc(F)cc2)N(Cc2ccco2)C1=S (stereo not drawn) | 95.1% (inactive) |
| O=C(Cc1ccccc1[N+](=O)[O-])NCc1ccncc1 | 101% (inactive) |
| O=C1CC2(CCCC2)CC(=O)N1CCCCN1CCN(c2ncccn2)CC1 | 96.6% (inactive) |
| CCC(=O)c1ccc(OCc2ccc(C(=O)OC)cc2)cc1 | 106% (inactive) |
| COc1cccc(NC(=O)C2CC(=O)OC23CCOC(C)(C)C3)c1 (stereo not drawn) | 95.2% (inactive) |
